From the supplement of paper PMC4466140

Legend:
Test in all cases: SPOT peptide array binding signal intensity (averaged, normalized) (arbitrary units (background-subtracted, floor 0; scale differs between SH3 domains)); higher = stronger binding of the SH3 domain to the peptide
AgAbp1 = biological target: AgAbp1
How it was run: (§1)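 Binding signal is given in arbitrary units that differ between domains and is the normalized, background-subtracted spot intensity averaged across replicates. Each GST-SH3 fusion from one of four yeast species was made in E. coli BL21(DE3), purified on glutathione Sepharose and incubated at 10 μg/ml overnight at 4°C on cellulose-bound synthetic 15-mer peptides in which cysteines were replaced by serines. Detection used anti-GST antibody, an HRP anti-mouse secondary and luminol, followed by imaging and Genespotter quantification.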

AgBbc1 = biological target: AgBbc1
How it was run: as §1

AgBem1-D1 = biological target: AgBem1-D1
How it was run: as §1

AgBzz1-D1 = biological target: AgBzz1-D1
How it was run: as §1

AgBzz1-D2 = biological target: AgBzz1-D2
How it was run: as §1

AgCyk3 = biological target: AgCyk3
How it was run: as §1

AgFus1 = biological target: AgFus1
How it was run: as §1

AgHof1 = biological target: AgHof1
How it was run: as §1

AgHse1 = biological target: AgHse1
How it was run: as §1

AgLsb1 = biological target: AgLsb1
How it was run: as §1

AgLsb4 = biological target: AgLsb4
How it was run: as §1

AgMyo5 = biological target: AgMyo5
How it was run: as §1

AgNbp2 = biological target: AgNbp2
How it was run: as §1

AgRvs167 = biological target: AgRvs167
How it was run: as §1

AgSho1 = biological target: AgSho1
How it was run: as §1

AgSla1-D1-D2 = biological target: AgSla1-D1-D2
How it was run: as §1

AgSla1-D3 = biological target: AgSla1-D3
How it was run: as §1

CaAbp1-D1 = biological target: CaAbp1-D1
How it was run: as §1

CaAbp1-D2 = biological target: CaAbp1-D2
How it was run: as §1

CaBbc1 = biological target: CaBbc1
How it was run: as §1

CaBem1-D1 = biological target: CaBem1-D1
How it was run: as §1

CaBzz1-D1 = biological target: CaBzz1-D1
How it was run: as §1

CaBzz1-D2 = biological target: CaBzz1-D2
How it was run: as §1

CaCyk3 = biological target: CaCyk3
How it was run: as §1

CaFus1 = biological target: CaFus1
How it was run: as §1

CaHof1 = biological target: CaHof1
How it was run: as §1

CaHse1 = biological target: CaHse1
How it was run: as §1

CaLsb1 = biological target: CaLsb1
How it was run: as §1

CaLsb4 = biological target: CaLsb4
How it was run: as §1

CaMyo5 = biological target: CaMyo5
How it was run: as §1

CaNbp2 = biological target: CaNbp2
How it was run: as §1

CaRvs167 = biological target: CaRvs167
How it was run: as §1

CaRvs167-3 = biological target: CaRvs167-3
How it was run: as §1

CaSho1 = biological target: CaSho1
How it was run: as §1

CaSla1-D1-D2 = biological target: CaSla1-D1-D2
How it was run: as §1

CaSla1-D3 = biological target: CaSla1-D3
How it was run: as §1

ScAbp1 = biological target: ScAbp1
How it was run: as §1

ScBbc1 = biological target: ScBbc1
How it was run: as §1

ScBem1-D1 = biological target: ScBem1-D1
How it was run: as §1

ScBzz1-D1 = biological target: ScBzz1-D1
How it was run: as §1

ScBzz1-D2 = biological target: ScBzz1-D2
How it was run: as §1

ScCyk3 = biological target: ScCyk3
How it was run: as §1

ScFus1 = biological target: ScFus1
How it was run: as §1

ScHof1 = biological target: ScHof1
How it was run: as §1

ScHse1 = biological target: ScHse1
How it was run: as §1

ScLsb1 = biological target: ScLsb1
How it was run: as §1

ScLsb2 = biological target: ScLsb2
How it was run: as §1

ScLsb3 = biological target: ScLsb3
How it was run: as §1

ScLsb4 = biological target: ScLsb4
How it was run: as §1

ScMyo3 = biological target: ScMyo3
How it was run: as §1

ScMyo5 = biological target: ScMyo5
How it was run: as §1

ScNbp2 = biological target: ScNbp2
How it was run: as §1

ScPex13 = biological target: ScPex13
How it was run: as §1

ScRvs167 = biological target: ScRvs167
How it was run: as §1

ScSho1 = biological target: ScSho1
How it was run: as §1

ScSla1-D1-D2 = biological target: ScSla1-D1-D2
How it was run: as §1

ScSla1-D3 = biological target: ScSla1-D3
How it was run: as §1

SpAbp1-D1 = biological target: SpAbp1-D1
How it was run: as §1

SpBbc1 = biological target: SpBbc1
How it was run: as §1

SpBzz1-D1 = biological target: SpBzz1-D1
How it was run: as §1

SpBzz1-D2 = biological target: SpBzz1-D2
How it was run: as §1

SpCyk3 = biological target: SpCyk3
How it was run: as §1

SpHof1 = biological target: SpHof1
How it was run: as §1

SpHof1-2 = biological target: SpHof1-2
How it was run: as §1

SpHof1-3 = biological target: SpHof1-3
How it was run: as §1

SpHse1 = biological target: SpHse1
How it was run: as §1

SpLsb1 = biological target: SpLsb1
How it was run: as §1

SpLsb4 = biological target: SpLsb4
How it was run: as §1

SpMyo1 = biological target: SpMyo1
How it was run: as §1

SpNbp2 = biological target: SpNbp2
How it was run: as §1

SpPex13 = biological target: SpPex13
How it was run: as §1

SpRvs167 = biological target: SpRvs167
How it was run: as §1

SpSla1-D1-D2 = biological target: SpSla1-D1-D2
How it was run: as §1

SpSla1-D3 = biological target: SpSla1-D3
How it was run: as §1

HVRRSILALPLGVLL
SPOT peptide array binding signal intensity (AgAbp1): 8
SPOT peptide array binding signal intensity (AgBbc1): 2.75
SPOT peptide array binding signal intensity (AgBem1-D1): 39
SPOT peptide array binding signal intensity (AgBzz1-D1): ≤ 0
SPOT peptide array binding signal intensity (AgBzz1-D2): 2.5
SPOT peptide array binding signal intensity (AgCyk3): 1
SPOT peptide array binding signal intensity (AgFus1): 605
SPOT peptide array binding signal intensity (AgHof1): 22.8
SPOT peptide array binding signal intensity (AgHse1): 325
SPOT peptide array binding signal intensity (AgLsb1): 61.5
SPOT peptide array binding signal intensity (AgLsb4): 201
SPOT peptide array binding signal intensity (AgMyo5): ≤ 0
SPOT peptide array binding signal intensity (AgNbp2): 57
SPOT peptide array binding signal intensity (AgRvs167): 0.5
SPOT peptide array binding signal intensity (AgSho1): 64
SPOT peptide array binding signal intensity (AgSla1-D1-D2): 6
SPOT peptide array binding signal intensity (AgSla1-D3): 5
SPOT peptide array binding signal intensity (CaAbp1-D1): 120
SPOT peptide array binding signal intensity (CaAbp1-D2): 85
SPOT peptide array binding signal intensity (CaBbc1): 10
SPOT peptide array binding signal intensity (CaBem1-D1): 10
SPOT peptide array binding signal intensity (CaBzz1-D1): 21
SPOT peptide array binding signal intensity (CaBzz1-D2): 22
SPOT peptide array binding signal intensity (CaCyk3): 3
SPOT peptide array binding signal intensity (CaFus1): 2060
SPOT peptide array binding signal intensity (CaHof1): ≤ 0
SPOT peptide array binding signal intensity (CaHse1): 25
SPOT peptide array binding signal intensity (CaLsb1): 0.25
SPOT peptide array binding signal intensity (CaLsb4): 47
SPOT peptide array binding signal intensity (CaMyo5): 5.25
SPOT peptide array binding signal intensity (CaNbp2): 450
SPOT peptide array binding signal intensity (CaRvs167): 16.8
SPOT peptide array binding signal intensity (CaRvs167-3): 7.75
SPOT peptide array binding signal intensity (CaSho1): 439
SPOT peptide array binding signal intensity (CaSla1-D1-D2): ≤ 0
SPOT peptide array binding signal intensity (CaSla1-D3): 25
SPOT peptide array binding signal intensity (ScAbp1): 22
SPOT peptide array binding signal intensity (ScBbc1): ≤ 0
SPOT peptide array binding signal intensity (ScBem1-D1): 10
SPOT peptide array binding signal intensity (ScBzz1-D1): 12.5
SPOT peptide array binding signal intensity (ScBzz1-D2): 3.5
SPOT peptide array binding signal intensity (ScCyk3): 56
SPOT peptide array binding signal intensity (ScFus1): 522
SPOT peptide array binding signal intensity (ScHof1): 1.5
SPOT peptide array binding signal intensity (ScHse1): 772
SPOT peptide array binding signal intensity (ScLsb1): 5.5
SPOT peptide array binding signal intensity (ScLsb2): ≤ 0
SPOT peptide array binding signal intensity (ScLsb3): 182
SPOT peptide array binding signal intensity (ScLsb4): 15.5
SPOT peptide array binding signal intensity (ScMyo3): ≤ 0
SPOT peptide array binding signal intensity (ScMyo5): ≤ 0
SPOT peptide array binding signal intensity (ScNbp2): 114
SPOT peptide array binding signal intensity (ScPex13): ≤ 0
SPOT peptide array binding signal intensity (ScRvs167): 22.2
SPOT peptide array binding signal intensity (ScSho1): 1000
SPOT peptide array binding signal intensity (ScSla1-D1-D2): 5
SPOT peptide array binding signal intensity (ScSla1-D3): 2
SPOT peptide array binding signal intensity (SpAbp1-D1): 124
SPOT peptide array binding signal intensity (SpBbc1): 2
SPOT peptide array binding signal intensity (SpBzz1-D1): 30
SPOT peptide array binding signal intensity (SpBzz1-D2): ≤ 0
SPOT peptide array binding signal intensity (SpCyk3): 3
SPOT peptide array binding signal intensity (SpHof1): 49
SPOT peptide array binding signal intensity (SpHof1-2): 8.5
SPOT peptide array binding signal intensity (SpHof1-3): 180
SPOT peptide array binding signal intensity (SpHse1): 508
SPOT peptide array binding signal intensity (SpLsb1): 2
SPOT peptide array binding signal intensity (SpLsb4): 73.5
SPOT peptide array binding signal intensity (SpMyo1): 2.5
SPOT peptide array binding signal intensity (SpNbp2): 194
SPOT peptide array binding signal intensity (SpPex13): ≤ 0
SPOT peptide array binding signal intensity (SpRvs167): 9.83
SPOT peptide array binding signal intensity (SpSla1-D1-D2): 2
SPOT peptide array binding signal intensity (SpSla1-D3): 1

RTIRKLPLMSLSEYF
SPOT peptide array binding signal intensity (AgAbp1): 7.5
SPOT peptide array binding signal intensity (AgBbc1): 14.5
SPOT peptide array binding signal intensity (AgBem1-D1): 106
SPOT peptide array binding signal intensity (AgBzz1-D1): 8
SPOT peptide array binding signal intensity (AgBzz1-D2): 21
SPOT peptide array binding signal intensity (AgCyk3): 0.5
SPOT peptide array binding signal intensity (AgFus1): 345
SPOT peptide array binding signal intensity (AgHof1): 34.5
SPOT peptide array binding signal intensity (AgHse1): 356
SPOT peptide array binding signal intensity (AgLsb1): ≤ 0
SPOT peptide array binding signal intensity (AgLsb4): 61.5
SPOT peptide array binding signal intensity (AgMyo5): 0.25
SPOT peptide array binding signal intensity (AgNbp2): 379
SPOT peptide array binding signal intensity (AgRvs167): 3
SPOT peptide array binding signal intensity (AgSho1): 122
SPOT peptide array binding signal intensity (AgSla1-D1-D2): 46
SPOT peptide array binding signal intensity (AgSla1-D3): 8
SPOT peptide array binding signal intensity (CaAbp1-D1): 285
SPOT peptide array binding signal intensity (CaAbp1-D2): 123
SPOT peptide array binding signal intensity (CaBbc1): 42.5
SPOT peptide array binding signal intensity (CaBem1-D1): 66.5
SPOT peptide array binding signal intensity (CaBzz1-D1): 82.5
SPOT peptide array binding signal intensity (CaBzz1-D2): 63.5
SPOT peptide array binding signal intensity (CaCyk3): 59
SPOT peptide array binding signal intensity (CaFus1): 942
SPOT peptide array binding signal intensity (CaHof1): ≤ 0
SPOT peptide array binding signal intensity (CaHse1): 121
SPOT peptide array binding signal intensity (CaLsb1): 4.5
SPOT peptide array binding signal intensity (CaLsb4): 282
SPOT peptide array binding signal intensity (CaMyo5): 6
